Test results taken from PubChem BioAssay.
Active and inactive are the calls of the source. Cut-off read from the data, not from the text of the source, unless noted: active = response above about 15%; inactive = the rest.

How the values were obtained:
[1] = reduced mouse 2C T cell binding to pMHC/ICAM-1 vesicles – MLPCN validation set, flow cytometry, LFA-1/ICAM-1 modulator project, pilot screen (AID 2523;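 active = response below a set limit, under 55% cells CD8-positive and vesicle-bound, and CD8 cells' 90th-percentile brightness under 279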;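 for vesicle binding response: mean PE anti-B7-1 fluorescence of CD8+ cells relative to row control; 100% = QL9-loaded vesicles with DMSO vehicle in the same plate row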); settings: 2C mouse CD8+ T cells, at 7 µM, stronger effect = lower value; double positive events: measured here: CD8+/vesicle+ event percentage
[2] = target: Integrin beta-1 (Homo sapiens) + Integrin alpha-4 (Homo sapiens) (UniProt P13612+P05556); assay: alpha4beta1 integrin LIBS antibody binding reduction – U937 cells, HUTS-21 mAb, flow cytometry, validation set, VLA-4 allosteric modulator project, pilot screen (AID 2674;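 active = inhibition above 50%, about 3 SD of the validation set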;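 note: antibody binding induced by the VLA-4 ligand LDV present at three times its Kd; 0% = LDV ligand with antibody and no compound and 100% = antibody without LDV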); settings: HUTS-21 LIBS mAb binding, at 6.7 µM, stronger effect = higher value, binding induced by LDV ligand
Chain of Integrin beta-1 (Homo sapiens) + Integrin alpha-4 (Homo sapiens) (P05556 whole entry, looked up): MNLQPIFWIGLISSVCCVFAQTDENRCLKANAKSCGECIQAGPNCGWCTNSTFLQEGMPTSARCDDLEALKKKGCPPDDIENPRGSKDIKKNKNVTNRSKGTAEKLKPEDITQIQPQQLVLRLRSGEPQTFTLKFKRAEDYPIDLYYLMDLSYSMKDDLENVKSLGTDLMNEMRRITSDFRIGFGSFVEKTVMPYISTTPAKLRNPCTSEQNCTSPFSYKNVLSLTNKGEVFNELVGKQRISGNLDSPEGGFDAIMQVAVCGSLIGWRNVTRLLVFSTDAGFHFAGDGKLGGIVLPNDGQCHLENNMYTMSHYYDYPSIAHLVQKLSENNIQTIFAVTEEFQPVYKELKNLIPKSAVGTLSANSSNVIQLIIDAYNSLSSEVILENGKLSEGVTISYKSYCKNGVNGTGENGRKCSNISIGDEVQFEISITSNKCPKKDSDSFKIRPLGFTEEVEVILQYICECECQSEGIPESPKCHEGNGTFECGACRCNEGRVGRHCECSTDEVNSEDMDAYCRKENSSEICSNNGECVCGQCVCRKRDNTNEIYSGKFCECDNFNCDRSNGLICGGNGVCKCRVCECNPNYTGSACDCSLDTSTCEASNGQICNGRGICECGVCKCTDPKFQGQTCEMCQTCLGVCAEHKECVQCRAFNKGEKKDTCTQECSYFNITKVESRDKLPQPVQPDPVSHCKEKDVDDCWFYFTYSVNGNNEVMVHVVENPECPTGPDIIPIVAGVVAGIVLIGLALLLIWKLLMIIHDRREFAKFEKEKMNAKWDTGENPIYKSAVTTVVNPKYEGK
Chain of Integrin beta-1 (Homo sapiens) + Integrin alpha-4 (Homo sapiens) (P13612 whole entry, looked up): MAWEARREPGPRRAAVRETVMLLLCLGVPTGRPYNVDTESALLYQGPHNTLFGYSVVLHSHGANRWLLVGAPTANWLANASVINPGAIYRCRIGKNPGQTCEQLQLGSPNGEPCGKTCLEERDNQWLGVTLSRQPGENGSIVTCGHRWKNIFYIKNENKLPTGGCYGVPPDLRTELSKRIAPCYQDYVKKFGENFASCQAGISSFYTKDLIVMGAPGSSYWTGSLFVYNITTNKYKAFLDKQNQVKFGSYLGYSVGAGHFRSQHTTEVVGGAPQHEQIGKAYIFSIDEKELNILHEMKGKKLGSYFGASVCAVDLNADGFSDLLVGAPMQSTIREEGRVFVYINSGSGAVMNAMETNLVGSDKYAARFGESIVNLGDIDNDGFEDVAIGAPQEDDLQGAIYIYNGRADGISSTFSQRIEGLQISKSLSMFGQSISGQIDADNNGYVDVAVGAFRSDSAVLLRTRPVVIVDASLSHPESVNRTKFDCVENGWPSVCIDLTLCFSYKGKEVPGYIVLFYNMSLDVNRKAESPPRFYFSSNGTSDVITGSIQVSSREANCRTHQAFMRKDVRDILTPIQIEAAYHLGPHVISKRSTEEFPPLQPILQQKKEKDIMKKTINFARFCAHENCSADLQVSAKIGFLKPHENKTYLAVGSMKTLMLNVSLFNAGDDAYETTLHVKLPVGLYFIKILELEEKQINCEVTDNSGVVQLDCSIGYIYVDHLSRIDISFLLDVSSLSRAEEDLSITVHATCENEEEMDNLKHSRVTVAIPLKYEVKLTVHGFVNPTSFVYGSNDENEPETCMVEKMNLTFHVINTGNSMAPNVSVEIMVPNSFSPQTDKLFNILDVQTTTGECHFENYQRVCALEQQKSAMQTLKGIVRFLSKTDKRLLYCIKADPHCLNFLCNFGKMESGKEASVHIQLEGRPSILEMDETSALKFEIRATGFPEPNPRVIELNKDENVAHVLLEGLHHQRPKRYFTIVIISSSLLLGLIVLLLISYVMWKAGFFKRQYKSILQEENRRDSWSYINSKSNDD

[3] = calorie-restriction mimetic ROS inhibitors, yeast – validation compound set, pilot screen (AID 2706;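 active = superoxide response below 65% of plate, a cut near 3 SD across the whole screen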;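 note: yeast exposed to compound for one week at 30 degrees C before staining; 100% = mean of all compound wells on the same plate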); settings: S. cerevisiae aging, superoxide DHE fluorescence; at 10 µM, stronger effect = lower value
[4] = target: Beta-adrenergic receptor kinase 1 (Homo sapiens) (UniProt P25098); assay: GRK2 binders displacing RNA aptamer, biochemical, validation, human GRK2, bead flow cytometry (AID 488806;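 active = aptamer binding inhibition above 30%, about 3 SD of noise from non-fluorescent compounds; inactive = inhibition at or below 30%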); settings: bead-bound GRK2, FAM-aptamer displacement, at 10 µM, stronger effect = higher value
Chain of Beta-adrenergic receptor kinase 1 (Homo sapiens) (P25098 whole entry, looked up): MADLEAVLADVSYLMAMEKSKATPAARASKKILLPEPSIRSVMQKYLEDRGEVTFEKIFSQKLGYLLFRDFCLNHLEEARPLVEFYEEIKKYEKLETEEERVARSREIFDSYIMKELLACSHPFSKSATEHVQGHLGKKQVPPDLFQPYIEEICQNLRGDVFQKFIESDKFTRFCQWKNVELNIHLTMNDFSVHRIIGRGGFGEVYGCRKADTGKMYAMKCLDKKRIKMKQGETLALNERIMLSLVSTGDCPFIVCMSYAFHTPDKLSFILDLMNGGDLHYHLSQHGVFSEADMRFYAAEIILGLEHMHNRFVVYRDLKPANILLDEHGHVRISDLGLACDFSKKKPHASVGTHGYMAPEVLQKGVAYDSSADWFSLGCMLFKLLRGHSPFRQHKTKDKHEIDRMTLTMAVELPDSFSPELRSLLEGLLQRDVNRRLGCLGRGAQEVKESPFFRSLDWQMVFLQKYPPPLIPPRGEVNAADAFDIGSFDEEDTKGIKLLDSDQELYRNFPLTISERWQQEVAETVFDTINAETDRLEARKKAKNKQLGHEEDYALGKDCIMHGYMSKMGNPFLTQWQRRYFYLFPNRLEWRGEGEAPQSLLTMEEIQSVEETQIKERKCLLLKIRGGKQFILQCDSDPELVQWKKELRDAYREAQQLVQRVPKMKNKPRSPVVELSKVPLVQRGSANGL

[5] = target: Beta-2 adrenergic receptor (Homo sapiens) (UniProt P07550); assay: agonist-induced loss of surface beta2AR – cell-based, FAP fluorogen, flow cytometry, validation set, pilot screen (AID 504459;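 active = percent response above 42, roughly 3 SD of non-fluorescent test compounds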;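 note: agonist-driven loss of surface beta2AR via internalization measured by FAP dye flow cytometry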); settings: Am2.2-beta2AR cells, at 10 µM, stronger effect = higher value
Chain of Beta-2 adrenergic receptor (Homo sapiens) (P07550 whole entry, looked up): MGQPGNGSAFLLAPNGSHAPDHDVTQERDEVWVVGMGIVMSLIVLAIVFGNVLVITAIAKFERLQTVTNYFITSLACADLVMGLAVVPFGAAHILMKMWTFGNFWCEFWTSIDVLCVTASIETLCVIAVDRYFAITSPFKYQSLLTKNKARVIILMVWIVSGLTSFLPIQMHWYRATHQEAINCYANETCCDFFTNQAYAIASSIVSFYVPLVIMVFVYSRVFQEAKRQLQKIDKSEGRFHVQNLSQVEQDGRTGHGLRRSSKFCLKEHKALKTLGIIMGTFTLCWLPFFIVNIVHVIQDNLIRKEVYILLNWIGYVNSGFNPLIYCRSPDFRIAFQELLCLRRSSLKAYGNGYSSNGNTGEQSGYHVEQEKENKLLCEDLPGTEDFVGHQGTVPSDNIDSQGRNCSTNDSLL

[6] = target: AP-2 complex subunit beta (Homo sapiens) (UniProt P63010); assay: beta-arrestin/AP2 interaction blockers – biochemical, validation set, GST-AP2 beads, flow cytometry, pilot screen (AID 504541;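 active = inhibition above 54%, about 3 SD of non-fluorescent compounds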;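 note: AP2 carries R879A mutation and is captured from E. coli lysate; bead-bound FITC arrestin peptide fluorescence measuring arrestin peptide binding to AP2; 0% = DMSO wells and 100% = excess unlabeled arrestin peptide control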); settings: FITC arrestin peptide, at 10 µM, stronger effect = higher value, AP2 beta2 appendage fragment, R879A mutant
Chain of AP-2 complex subunit beta (Homo sapiens) (P63010 whole entry, looked up, the tested form may be a part, one chain of several): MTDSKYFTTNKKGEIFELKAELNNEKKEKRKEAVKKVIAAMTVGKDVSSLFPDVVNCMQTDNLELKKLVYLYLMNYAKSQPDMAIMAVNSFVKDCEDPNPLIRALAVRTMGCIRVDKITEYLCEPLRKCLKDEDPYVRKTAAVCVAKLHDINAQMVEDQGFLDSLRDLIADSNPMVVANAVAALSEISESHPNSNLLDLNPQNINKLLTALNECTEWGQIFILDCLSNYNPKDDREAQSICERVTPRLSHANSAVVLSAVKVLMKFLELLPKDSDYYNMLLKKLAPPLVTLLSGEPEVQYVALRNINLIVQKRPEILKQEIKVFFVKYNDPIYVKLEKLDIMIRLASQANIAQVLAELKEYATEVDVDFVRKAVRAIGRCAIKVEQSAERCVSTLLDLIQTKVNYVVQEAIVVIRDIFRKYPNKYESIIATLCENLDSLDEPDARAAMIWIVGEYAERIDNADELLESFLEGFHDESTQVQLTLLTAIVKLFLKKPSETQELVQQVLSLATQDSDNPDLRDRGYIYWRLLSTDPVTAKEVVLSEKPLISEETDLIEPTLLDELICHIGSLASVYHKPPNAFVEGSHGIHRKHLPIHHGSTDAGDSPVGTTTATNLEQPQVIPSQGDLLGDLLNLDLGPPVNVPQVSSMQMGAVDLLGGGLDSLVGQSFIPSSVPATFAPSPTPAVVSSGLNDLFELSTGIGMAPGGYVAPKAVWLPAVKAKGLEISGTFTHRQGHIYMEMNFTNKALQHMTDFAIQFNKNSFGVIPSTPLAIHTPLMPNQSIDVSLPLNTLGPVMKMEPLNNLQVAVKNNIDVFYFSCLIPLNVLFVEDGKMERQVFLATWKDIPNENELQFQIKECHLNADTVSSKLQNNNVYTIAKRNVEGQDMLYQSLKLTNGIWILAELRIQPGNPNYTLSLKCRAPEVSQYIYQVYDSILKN

[7] = cytosolic pH regulators acting via V-ATPase – S. cerevisiae, pHLuorin, HTS validation (AID 504600); settings: V-ATPase proton transport, at 10 µM, stronger effect = higher value;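 note: plate controls were DMSO for no effect and reference compound for full effect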
[8] = system: anti-desmoglein-3 scFv antibody binding to human DSG3; assay: blockers of pathogenic pemphigus antibody–desmoglein-3 binding – biochemical, validation compound set, bead-based, flow cytometry, pilot screen (AID 588368;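 active = binding below the plate cutoff, the plate median minus 3 SD, with a reading above zero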;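 note: signal is the median channel fluorescence of bead-bound GFP antibody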); settings: Protein G beads, DSG3-Fc, scFv-GFP binding, at 10 µM, stronger effect = lower value
[9] = Nile Red efflux blockade in pump-expressing yeast – validation compound set, multiplex, phenotypic, pilot screen (AID 588506;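 active = efflux inhibition above 0.42, the validation set average plus 4 SD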;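 note: Nile Red retained in cells so higher fluorescence means more efflux inhibition; 0 = negative control wells and 1 = enniatin B 25 µM full block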); settings: S. cerevisiae pump-expressing triplex, Nile Red efflux flow cytometry; at 10 µM; stronger effect = higher value; the pumps come from Candida albicans
[10] = target: ATP-binding cassette sub-family B member 6 (Homo sapiens) (UniProt Q9NP58); assay: blockers of ABCB6-driven porphyrin uptake – K562-ABCB6 cells, flow cytometry, validation set, pilot screen (AID 588550;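 active = inhibition above the screen-wide mean plus 3 SD, about 51%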;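 note: 0% = DMSO wells and 100% = benzethonium chloride 70 µM positive control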); settings: K562-ABCB6 porphyrin accumulation, 1 h, at 10 µM, stronger effect = higher value
Chain of ATP-binding cassette sub-family B member 6 (Homo sapiens) (Q9NP58 whole entry, looked up): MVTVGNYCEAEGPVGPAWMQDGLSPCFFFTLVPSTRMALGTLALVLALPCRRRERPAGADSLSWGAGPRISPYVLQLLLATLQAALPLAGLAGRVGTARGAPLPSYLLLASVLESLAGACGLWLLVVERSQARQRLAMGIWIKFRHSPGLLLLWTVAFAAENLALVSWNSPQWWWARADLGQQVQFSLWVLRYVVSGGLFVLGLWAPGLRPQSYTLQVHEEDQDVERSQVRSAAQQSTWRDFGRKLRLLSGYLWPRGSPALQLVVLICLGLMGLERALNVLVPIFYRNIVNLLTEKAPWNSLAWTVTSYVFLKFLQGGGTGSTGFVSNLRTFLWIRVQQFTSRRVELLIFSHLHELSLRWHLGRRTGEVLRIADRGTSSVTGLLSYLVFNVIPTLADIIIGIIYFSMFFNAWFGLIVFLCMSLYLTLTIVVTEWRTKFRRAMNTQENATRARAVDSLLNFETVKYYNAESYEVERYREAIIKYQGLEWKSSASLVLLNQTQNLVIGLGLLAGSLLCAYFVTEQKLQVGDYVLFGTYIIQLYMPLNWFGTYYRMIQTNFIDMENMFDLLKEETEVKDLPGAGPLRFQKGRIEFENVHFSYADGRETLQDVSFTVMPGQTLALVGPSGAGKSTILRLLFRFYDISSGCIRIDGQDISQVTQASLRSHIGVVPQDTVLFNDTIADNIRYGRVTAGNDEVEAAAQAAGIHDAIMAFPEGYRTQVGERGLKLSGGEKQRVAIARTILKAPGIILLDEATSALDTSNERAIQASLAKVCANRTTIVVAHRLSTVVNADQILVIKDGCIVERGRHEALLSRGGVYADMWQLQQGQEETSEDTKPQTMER

[11] = AML differentiation inducers, ER-HoxA9 marrow cells – cell-based, GFP/MAC1 double positive, flow cytometry, validation set, primary screen (AID 588685;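 active = differentiation response of at least 50%, scaled between solvent and reference control, from cells with both markers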;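 note: compound exposure lasts four days before antibody staining and flow analysis; 0% = DMSO wells and 100% = 5 µM fulvestrant positive control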); settings: stronger effect = higher value, normalized: vehicle 0, fulvestrant 100

Cc1csc(-c2coc3cc(O)cc(C)c3c2=O)n1
inactive: vesicle binding response [1] 138% | inhibition [2] 2.3% | superoxide response (% of plate) [3] 119% | aptamer binding inhibition [4] 2% | response [5] 0.13% | inhibition [6] 13.4% | response [7] -4.09% | binding (% of control) [8] 97.4% | efflux inhibition (fraction of control) [9] -0.03 | inhibition [10] 17% | differentiation response [11] 2.4%
63.8%: double positive events [1]

CCOc1ccc(CC2c3cc(OCC)c(OCC)cc3CCN2C(=O)CN2CCN(C)CC2)cc1OCC (stereo not drawn)
inactive: vesicle binding response [1] 160% | inhibition [2] -11.3% | superoxide response (% of plate) [3] 82.4% | aptamer binding inhibition [4] 0% | response [5] -8.24% | inhibition [6] 5.19% | response [7] -5.23% | binding (% of control) [8] 108% | efflux inhibition (fraction of control) [9] -0.04 | inhibition [10] 4% | differentiation response [11] -3.02%
61.7%: double positive events [1]

COc1ccc2cc[nH]c2c1
inactive: vesicle binding response [1] 407% | inhibition [2] -5.38% | superoxide response (% of plate) [3] 104% | aptamer binding inhibition [4] 2% | response [5] -20.2% | inhibition [6] -3.08% | response [7] 0.61% | binding (% of control) [8] 103% | efflux inhibition (fraction of control) [9] 0 | inhibition [10] 5% | differentiation response [11] -10.9%
67.5%: double positive events [1]

O=c1[nH]cnc2c1ncn2[C@@H]1O[C@H](CO)[C@@H](O)[C@H]1O
inactive: vesicle binding response [1] 140% | inhibition [2] -15.6% | superoxide response (% of plate) [3] 86.8% | aptamer binding inhibition [4] 2% | response [5] -18% | inhibition [6] -10.3% | response [7] -0.11% | binding (% of control) [8] 106% | efflux inhibition (fraction of control) [9] 0.12 | inhibition [10] 5% | differentiation response [11] -7.94%
62%: double positive events [1]

Cn1c2[n+](c3ccc(Cl)cc3c1=O)Cc1ccccc1-2
inactive: vesicle binding response [1] 278% | inhibition [2] -13% | superoxide response (% of plate) [3] 97.2% | aptamer binding inhibition [4] 1% | response [5] -8.51% | inhibition [6] 1.06% | response [7] 7.46% | binding (% of control) [8] 107% | efflux inhibition (fraction of control) [9] 0.21 | inhibition [10] 10% | differentiation response [11] 20.6%
69%: double positive events [1]

CCSc1nc(O)c(C2OC(=O)c3c2ccc(OC)c3OC)c(=O)n1CC (stereo not drawn)
69.4%: double positive events [1]
active: inhibition [10] 109%
inactive: vesicle binding response [1] 289% | inhibition [2] -1.79% | superoxide response (% of plate) [3] 86.4% | aptamer binding inhibition [4] 2% | response [5] 15.5% | inhibition [6] -2.62% | response [7] -1.36% | binding (% of control) [8] 101% | efflux inhibition (fraction of control) [9] 0.12 | differentiation response [11] 20%

CC(=O)N1CC2(C)CN(C(C)=O)CC(C)(C1)C2
inactive: vesicle binding response [1] 169% | inhibition [2] 8.25% | superoxide response (% of plate) [3] 91.7% | aptamer binding inhibition [4] -2% | response [5] -23.9% | inhibition [6] -12.9% | response [7] 1.35% | binding (% of control) [8] 100% | efflux inhibition (fraction of control) [9] 0 | inhibition [10] -1% | differentiation response [11] -4.99%
60.3%: double positive events [1]

O=C(O)C1Sc2[nH]c(=O)sc2C2c3ccc(O)cc3OC(=O)C12 (stereo not drawn)
62.6%: double positive events [1]
inactive: vesicle binding response [1] 157% | inhibition [2] -11.8% | superoxide response (% of plate) [3] 107% | aptamer binding inhibition [4] 1% | response [5] -11.1% | inhibition [6] -0.44% | response [7] 5.3% | binding (% of control) [8] 95.7% | efflux inhibition (fraction of control) [9] -0.1 | inhibition [10] -131% | differentiation response [11] -3.11%

CCOC(=O)COc1ccc2c(=O)c(-c3ccccc3)coc2c1
inactive: vesicle binding response [1] 236% | inhibition [2] 21% | superoxide response (% of plate) [3] 92.8% | aptamer binding inhibition [4] 0% | response [5] -10.5% | inhibition [6] 1.34% | response [7] 0.65% | binding (% of control) [8] 100% | efflux inhibition (fraction of control) [9] -0.09 | inhibition [10] -4% | differentiation response [11] -7.94%
61.7%: double positive events [1]

Cc1csc(CCc2nc(C)cs2)n1
55.3%: double positive events [1]
inactive: vesicle binding response [1] 130% | inhibition [2] 2.93% | superoxide response (% of plate) [3] 108% | aptamer binding inhibition [4] 1% | response [5] -2.9% | inhibition [6] -2.65% | response [7] 0.13% | binding (% of control) [8] 102% | efflux inhibition (fraction of control) [9] 0.01 | inhibition [10] 17% | differentiation response [11] -4.57%

O=c1cc(-c2ccc3c(c2)OCCO3)oc2ccc(Cl)cc12
active: response [7] 51.3% | binding (% of control) [8] 74.9%
59%: double positive events [1]
inactive: vesicle binding response [1] 102% | inhibition [2] 2.93% | superoxide response (% of plate) [3] 98.9% | aptamer binding inhibition [4] -1% | response [5] -2.34% | inhibition [6] -6.8% | efflux inhibition (fraction of control) [9] 0.08 | inhibition [10] 27% | differentiation response [11] -6.03%

COc1ccccc1C(CC(=O)Nc1ccccc1C)c1ccc(OC(C)C)cc1 (stereo not drawn)
active: efflux inhibition (fraction of control) [9] 0.54
63.5%: double positive events [1]
inactive: vesicle binding response [1] 263% | inhibition [2] 9.95% | superoxide response (% of plate) [3] 92.7% | aptamer binding inhibition [4] 4% | response [5] -15% | inhibition [6] -4.43% | response [7] -5.65% | binding (% of control) [8] 105% | inhibition [10] 0% | differentiation response [11] -1.05%

O=C1N[C@@H](Cc2cnc[nH]2)C(=O)N2CCC[C@@H]12
inactive: vesicle binding response [1] 103% | inhibition [2] 12.3% | superoxide response (% of plate) [3] 125% | aptamer binding inhibition [4] 2% | response [5] 6.03% | inhibition [6] -3.62% | response [7] 6.06% | binding (% of control) [8] 100% | efflux inhibition (fraction of control) [9] -0.07 | inhibition [10] -2% | differentiation response [11] -7.5%
59.8%: double positive events [1]

Cc1ccc2c(c1)c1c(n2C)C(=O)CCC1
inactive: vesicle binding response [1] 126% | inhibition [2] -7.79% | superoxide response (% of plate) [3] 86.4% | aptamer binding inhibition [4] 2% | response [5] 6.59% | inhibition [6] -3.89% | response [7] -3.07% | binding (% of control) [8] 97.9% | efflux inhibition (fraction of control) [9] 0.41 | inhibition [10] 0% | differentiation response [11] -8.96%
57.6%: double positive events [1]

CC(COc1ccccc1)N(CCCl)Cc1ccccc1 (stereo not drawn)
70.8%: double positive events [1]
inactive: vesicle binding response [1] 566% | inhibition [2] 6.46% | superoxide response (% of plate) [3] 97.4% | aptamer binding inhibition [4] 2% | response [5] -7.17% | inhibition [6] 1.11% | response [7] 2.49% | binding (% of control) [8] 100% | efflux inhibition (fraction of control) [9] -0.35 | inhibition [10] 10% | differentiation response [11] 0%

CCn1cc(C(=O)O)c(=O)c2cc(F)c(N3CCNCC3)cc21
70.1%: double positive events [1]
inactive: vesicle binding response [1] 276% | inhibition [2] 14.2% | superoxide response (% of plate) [3] 104% | aptamer binding inhibition [4] 2% | response [5] 29.6% | inhibition [6] 5.87% | response [7] 7.15% | binding (% of control) [8] 98% | efflux inhibition (fraction of control) [9] 0 | inhibition [10] 2% | differentiation response [11] 10.8%

COc1ccc(C(=O)C2CCCCC2=O)cc1 (stereo not drawn)
67.8%: double positive events [1]
inactive: vesicle binding response [1] 193% | inhibition [2] 9.1% | superoxide response (% of plate) [3] 100% | aptamer binding inhibition [4] 0% | response [5] 15.9% | inhibition [6] 2.47% | response [7] -6% | binding (% of control) [8] 101% | efflux inhibition (fraction of control) [9] 0.04 | inhibition [10] 16% | differentiation response [11] -7.94%

CCn1c(O)c(/C=C2\C=Nc3ccccc32)sc1=O
inactive: vesicle binding response [1] 97.1% | inhibition [2] -0.31% | superoxide response (% of plate) [3] 108% | aptamer binding inhibition [4] 1% | response [5] -3.25% | inhibition [6] -17.2% | response [7] 0.06% | binding (% of control) [8] 97.5% | efflux inhibition (fraction of control) [9] -0.44 | inhibition [10] 4% | differentiation response [11] -5.68%
63.1%: double positive events [1]

C=CCn1c(SCC(=O)NC2CCCCC2)nc2ccccc2c1=O
inactive: vesicle binding response [1] 172% | inhibition [2] 4.27% | superoxide response (% of plate) [3] 114% | aptamer binding inhibition [4] 3% | response [5] -5.54% | inhibition [6] 1.93% | response [7] 11.4% | binding (% of control) [8] 99.2% | efflux inhibition (fraction of control) [9] 0 | inhibition [10] -4% | differentiation response [11] -17.7%
57.6%: double positive events [1]
